High-throughput results (PubChem)
This is a sample that favours compounds with a hit; in the whole collection about 14% have one here.
HSD17B inh: qHTS Assay for Inhibitors of HSD17B4, hydroxysteroid (17-beta) dehydrogenase 4 | actives 7.6% (n = 75,000) | recombinant HSD17B10, NADH fluorescence kinetic | Potency, µM (highest dose often 57.1 µM), most hits filed as inhibitors | 3-hydroxyacyl-CoA dehydrogenase type-2 (Homo sapiens), Q99714;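 further: the protocol describes HADH2 (HSD17B10) and not the HSD17B4 of the title; nearly all actives have a fitted effect of over 70% in size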
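His-tagged E. coli-expressed HADH2 at 20 nM in 100 mM Tris-HCl pH 9.0 with 0.01 % Tween-20, preincubated 15 min with compound at room temperature. Reaction with 1 mM NAD+ and 90 uM beta-hydroxybutyryl coenzyme A; NADH fluorescence (360/450 nm) read kinetically over 4 min, last minus first point.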
4MU fluor: qHTS Assay for Spectroscopic Profiling in 4-MU Spectral Region. compound autofluorescence, 340/450 nm, 4-MU equivalents; hits give high values. max dye-equivalent concentration, M. actives 11% (n = 59,000). AID 589, 2007; in the data active means max dye-equivalent concentration above about 10 nM; inconclusive means mostly about 1.1 nM to 9.6 nM
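Compounds in 100 mM Tris, pH 8.0, sat 15 min at room temperature before fluorescence was read at 340 nm excitation/450 nm emission; a per-plate six-point 4-MU standard curve converted signals to dye-equivalent concentration at each compound concentration.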
AID923: qHTS Assay for Allosteric/Competitive Inhibitors of Caspase-1: Spectroscopic Profiling in AFC Spectral Region | compound fluorescence, AFC spectral region (405/520 nm) | Potency, µM (series often up to 57.5 µM), most hits filed as activators | actives 1.1% (n = 75,000)
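Compound autofluorescence profiled at 405 nm ex/520 nm em during kinetic caspase 1 run (50 nM enzyme, 5 uM Ac-WEHD-AFC, HEPES pH 7.5, 10 mM DTT). Titration up to 57 uM; baseline from regression intercept, normalized to AFC standard curve.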
A350 fluor: qHTS Assay for Spectroscopic Profiling in A350 Spectral Region | max dye-equivalent concentration, M | Compound autofluorescence, 340/450 nm, Alexa 350 dye-equivalents; hits give high values | actives 11% (n = 59,000) | AID 590, 2007; in the data active means max dye-equivalent concentration above about 10 nM; inconclusive means mostly about 1.1 nM to 9.6 nM
CRE-bla Fsk: Cell signaling CRE-BLA (Fsk stim); CHO CRE-bla reporter (cAMP response element driving beta-lactamase), forskolin EC10, beta-lactamase ratio; Potency, µM (doses to about 38.2 µM), hits mostly activators; actives 2.5% (n = 71,000); AID 662, 2007; active means well fitted activation curve with a large enough effect in the signal ratio, with a control signal flat, not every such curve was filed as active; inconclusive means small, poorly fitted or top-dose-only effect, or effect the other way, or a change in a side signal; the % refers to the signal ratio
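AC50 values, positive or negative, reflect shifts in EC10 NKH 477-induced CRE-bla reporter activity in CHO cells. Incubation lasted 3 h at 37 °C before CCF4 substrate (2 h, room temperature) and ratiometric 460/530 nm reading.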
HADH2 inhib: qHTS Assay for Inhibitors of HADH2 (Hydroxyacyl-Coenzyme A Dehydrogenase, Type II); 3-hydroxyacyl-CoA dehydrogenase type-2 (Homo sapiens), Q99714; recombinant HADH2, NADH fluorescence, beta-hydroxybutyryl-CoA; Potency, µM (highest dose often 57.1 µM), hits mostly inhibitors; actives 3.4% (n = 73,000); AID 886, 2007; further: nearly all actives have a fitted effect of over 60% in size
Target sequence (Q99714 whole entry, looked up, one chain of several): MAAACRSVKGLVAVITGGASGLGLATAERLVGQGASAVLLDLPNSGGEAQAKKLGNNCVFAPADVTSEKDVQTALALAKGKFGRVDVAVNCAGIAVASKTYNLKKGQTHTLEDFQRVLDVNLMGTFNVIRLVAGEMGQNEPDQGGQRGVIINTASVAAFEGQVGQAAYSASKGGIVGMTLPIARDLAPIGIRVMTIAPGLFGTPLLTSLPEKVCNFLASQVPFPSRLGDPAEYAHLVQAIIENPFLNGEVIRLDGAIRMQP
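His-tagged recombinant enzyme from E. coli, 20 nM, preincubated 15 min RT with compound; reaction started with 1 mM NAD+ and 90 uM beta-hydroxybutyryl-CoA in 100 mM Tris-HCl pH 9.0. NADH fluorescence (ex 360/em 450) read over 4 min; last-minus-first difference.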
A number is an active result; i = inactive; ? = inconclusive; nt = no result given; [ ] = remark or other dose. Unless noted, the call rests on the fitted dose curve; in most records, active means well fitted curve in the direction sought with a large enough effect; inconclusive means small, poorly fitted or top-dose-only effect, or another doubt; inactive means no such curve, though single readings can be large; an effect the other way counts as inactive or inconclusive.

SMILES | HSD17B inh | 4MU fluor | AID923 | A350 fluor | CRE-bla Fsk | HADH2 inhib
Cc1cccc(NS(=O)(=O)c2ccccc2)n1 | 25µM | nt | i | nt | ? | i[11.4 µM]
CSc1nc(N)c2ncn([C@@H]3O[C@@H](COP(=O)(O)OP(=O)(O)O)[C@@H](O)[C@H]3O)c2n1 | i | i | i | i | i | i
CN1Cc2cc(C(=O)c3cc(Cl)cc(CSc4ncccn4)c3O)cnc2NC1=O | ? | i | i | i | 4µM | i
Cn1c(N2CCCC2)nc2c1c(=O)n(Cc1ccc(F)cc1)c(=O)n2C | i | i | i | i | 3.16µM | i
NC(=O)C1CCN(c2ncnc3c(-c4ccccc4)nsc23)CC1 | i | 5.6e-08M | i | 7.5e-08M | i | i
Cn1cccc1C(=O)N1CCC2(CC1)CCN(c1cccc(-c3ccccc3)c1)CC2 | ? | i | i | i | i | i
CCn1c(=O)[nH]c2cc(Cl)c(Cl)cc21 | i | i | i | i | ? | i
Cc1cc(C)nc(N(C#N)Cc2ccc(Br)cc2)n1 | i | i | i | i | i | i
C/C=C/OC(=O)NC(c1cccc(C)c1)[C@@]1(C(=O)OCC)CCCC1=O (some centres undefined) | i[11.4 µM] | nt | i[11.5 µM] | nt | nt | i[11.4 µM]
CC(c1ccccc1F)n1cc(C(=O)NCc2ccncc2)nn1 (centres undefined) | i | i | i | ? | i | i
N#C/C(=C\c1c(N2CCC(C(N)=O)CC2)nc2ccccn2c1=O)S(=O)(=O)c1ccccc1 | nt | ? | nt | 1e-08M | nt | nt
Clc1ccc2nc3ccccn3c2c1 | 32µM | 3.4e-06M | i | 4.7e-06M | i | ?
O=c1c(-c2cc(F)cc(F)c2)nc2cnc(Oc3ccccc3)nc2n1C1CC1 | i | i | i | i | ? | i
Cc1nn2c(-n3ccnc3)c3c(nc2c1-c1ccccc1)CCC3 | i | i | i | i | i | i
CSc1c(CC(=O)NCCO)n(C)c2ccccc12 | 25µM | i | i | i | i | i
Cn1c(C(=O)NCc2ccccn2)cc2c(=O)n(C)c3ccccc3c21 | 25µM | nt | i | nt | 5µM | i
O=C(NCC1CCCO1)c1ccc2c(=O)n(CCc3ccccc3)c(=O)[nH]c2c1 (centres undefined) | 3.2µM | i | i | ? | i | i
Cc1ccc2cc(-c3noc(C4CCCCC4)n3)c(=O)[nH]c2c1 | ? | nt | i | nt | i | i
O=C(NCCCO)c1ccc2[nH]c3ccccc3c2c1 | 32µM | i | i | i | i | ?
CCOC(=O)c1cnc(-n2nc(C)cc2C)nc1NC | 25µM | i | i | i | i | ?
COC(=O)c1cc(=O)nc2sc3ccccc3n12 | i | ? | i | ? | ? | i
N#Cc1nc(COc2ccccc2)oc1N1CCOCC1 | i | i | i | i | i | i
OB(O)c1cc2ccccc2o1 | ? | nt | i | nt | nt | ?
CCCCCc1nnc(NC(=O)Cc2cccs2)s1 | 25µM | i | i | ? | i | 7.9µM
Cc1cc2nc3c(c(=O)n2[nH]1)CCCC3 | 32µM | nt | i | nt | i | ?
SMILES | HSD17B inh | 4MU fluor | AID923 | A350 fluor | CRE-bla Fsk | HADH2 inhib
Nc1nc(-c2ccc(Br)s2)c(Br)s1 | i | i | i | i | i | 25µM
CCOc1ccc2[nH]c(=O)c(CN(C(=O)N3CCOCC3)C3CC3)cc2c1 | ? | 3.2e-07M | i | 2.8e-07M | i | i
CCc1c(C)nc(N2CCOCC2)[nH]c1=O | i | i | i | i | i | ?
Cc1ccccc1CN1CCN(CC(=O)NCc2ccc3c(c2)OCO3)C1=O | i | i | i | i | i | i
O=C(NCC1CCCO1)c1c(O)c2cccc3c2n(c1=O)CCC3 (centres undefined) | i | ? | i | ? | i | i
O=C(CCn1c(=O)[nH]c2ccsc2c1=O)N1CCc2ccccc2C1 | i | i | i | i | ? | i
Nc1ccc2oc(-c3cccc(Br)c3)nc2c1 | ? | nt | i | nt | ? | ?
C=C1C2=CC(=O)OC(c3ccoc3)[C@]2(C)CCC1[C@]1(C)C=CC(=O)C(C)(C)C1CC(=O)OC (some centres undefined) | i | nt | i | nt | nt | nt
COc1cc2c(cc1OC)CN(C(=O)CSc1nnc3scc(-c4ccccc4)n13)CC2 | i | nt | i | nt | ? | i
CCCOC(=O)c1[nH]c2c(c1C)C(=O)CC(c1ccc(OC)c(OC)c1)C2 (centres undefined) | i | i | i | i | i | i
COc1cc2[nH]c(=O)n(CCC(=O)NC3CCCC3)c(=O)c2cc1OC | 25µM | ? | i | ? | i | i
CN1/C(=C/C=N/n2cnnc2)C(C)(C)c2ccccc21 | ? | 8.1e-08M | i | 7.3e-08M | i | i
COC(=O)c1ccc(COc2ccc3c(C)c(C)c(=O)oc3c2)o1 | 13µM | nt | i | nt | ? | ?
CCCCC1CC1C(=O)Nc1ncc2c(n1)CC(C)(C)CC2=O (centres undefined) | i | 1.8e-08M | i | 1.9e-08M | i | i
CCCNC(=O)NC(=O)CSc1nnc(-c2ccncc2)n1CC | ? | 2.2e-08M | i | 1.9e-08M | i | i
Cc1cc(C)nc(N(C#N)S(=O)(=O)c2ccccc2Cl)n1 | nt | 1.6e-08M | nt | 1.8e-08M | nt | nt
O=C(O)c1ccccc1NCc1ccncc1 | 32µM | 1.8e-08M | i | 2.4e-08M | i | ?
COc1cc2c(cc1OC)CN(C(=O)CSc1nnc(C)s1)CC2 | i | 1.2e-08M | i | 1.4e-08M | i | i
Cc1cccc(C)c1NS(=O)(=O)c1ccc(F)cc1 | i | i | i | i | ? | i
Cc1c(C(=O)O)c2cc(O)ccc2n1-c1ccccc1 | i | i | i | i | i | i
Cn1c(=O)c2[nH]c(CCCCc3nc4c([nH]3)c(=O)n(C)c(=S)n4C)nc2n(C)c1=S | i[11.4 µM] | i | i[11.5 µM] | i | i[7.6 µM] | i[11.4 µM]
Cc1cc(SCC#N)n2nc(C)c(-c3ccccc3)c2n1 | i | i | i | i | 2.51µM | i
C#CCN1C(C)=C(C(=O)OC)[C@@H](c2cccc([N+](=O)[O-])c2)C(C(=O)OCC)=C1C | i | ? | i | ? | i | i
CN(Cc1ccco1)c1ccnc(-c2ccccc2C(F)(F)F)n1 | i | 2.4e-08M | i | 2.8e-08M | i | i
COc1cc2[nH]c(=O)n(CCC(=O)N3CCN(c4cc(Cl)ccc4C)CC3)c(=O)c2cc1OC | i | i | i | i | i | i
COC(=O)[C@@]1(Cc2ccc(OC)cc2)[C@H]2c3cc(C(=O)N4CCCC4)n(Cc4cc(F)cc5c4OCOC5)c3C[C@H]2CN1C(=O)c1ccccc1 | i | nt | i | nt | i | i
Cc1cc(N2CCCC2)n2nc(C)nc2n1 | i | nt | i | nt | 12.6µM | i
